In the supplement of paper PMC6897291:
Structures can show the parent of a compound that is named as a salt.

Assays:
U-2932 [1] = assay: growth inhibition by drug alone (1 - RLU/untreated control) (fraction); higher = stronger inhibition; conditions: 177Lu-lilotomab satetraxetan 0 ug/ml
Outline: (§1)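 RIVA or U-2932 cells were left untreated or pretreated for 18 h with a radiolabelled anti-CD37 antibody conjugate (~600 MBq/mg) at 0.5 µg/ml for RIVA or 1 µg/ml for U-2932. The cells were then washed and seeded at 3,000 cells/well on plates pre-printed with the Selleck Cambridge Cancer Compound library, dosed at 10/100 nM for RIVA and 10/1,000 nM for U-2932. From day 3, RealTime-Glo luminescence was read daily after 1 h at 37°C. Growth inhibition was taken as one minus RLU over the mean of the untreated no-drug wells, of which there were 48 per plate.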

RIVA [2] = assay: as above; conditions: 177Lu-lilotomab satetraxetan 0 ug/ml
Outline: as §1

U-2932 [3] = assay: growth inhibition by drug plus 177Lu-lilotomab satetraxetan (1 - RLU/untreated control) (fraction); higher = stronger inhibition; conditions: 177Lu-lilotomab satetraxetan 1 ug/ml
Outline: as §1

RIVA [4] = assay: as above; conditions: 177Lu-lilotomab satetraxetan 0.5 ug/ml
Outline: as §1

| SMILES | growth inhibition by drug alone (U-2932 [1]; 10 nM, time (day): 3) | growth inhibition by drug alone (U-2932 [1]; 10 nM, time (day): 4) | growth inhibition by drug alone (U-2932 [1]; 10 nM, time (day): 5) | growth inhibition by drug alone (U-2932 [1]; 10 nM, time (day): 6) | growth inhibition by drug alone (U-2932 [1]; 1000 nM, time (day): 3) | growth inhibition by drug alone (U-2932 [1]; 1000 nM, time (day): 4) | growth inhibition by drug alone (U-2932 [1]; 1000 nM, time (day): 5) | growth inhibition by drug alone (U-2932 [1]; 1000 nM, time (day): 6) | growth inhibition by drug alone (RIVA [2]; 10 nM, time (day): 3) | growth inhibition by drug alone (RIVA [2]; 10 nM, time (day): 4) | growth inhibition by drug alone (RIVA [2]; 10 nM, time (day): 5) | growth inhibition by drug alone (RIVA [2]; 10 nM, time (day): 6) | growth inhibition by drug alone (RIVA [2]; 100 nM, time (day): 3) | growth inhibition by drug alone (RIVA [2]; 100 nM, time (day): 4) | growth inhibition by drug alone (RIVA [2]; 100 nM, time (day): 5) | growth inhibition by drug alone (RIVA [2]; 100 nM, time (day): 6) | growth inhibition by drug plus 177Lu-lilotomab satetraxetan (U-2932 [3]; 10 nM, time (day): 3) | growth inhibition by drug plus 177Lu-lilotomab satetraxetan (U-2932 [3]; 10 nM, time (day): 4) | growth inhibition by drug plus 177Lu-lilotomab satetraxetan (U-2932 [3]; 10 nM, time (day): 5) | growth inhibition by drug plus 177Lu-lilotomab satetraxetan (U-2932 [3]; 10 nM, time (day): 6) | growth inhibition by drug plus 177Lu-lilotomab satetraxetan (U-2932 [3]; 1000 nM, time (day): 3) | growth inhibition by drug plus 177Lu-lilotomab satetraxetan (U-2932 [3]; 1000 nM, time (day): 4) | growth inhibition by drug plus 177Lu-lilotomab satetraxetan (U-2932 [3]; 1000 nM, time (day): 5) | growth inhibition by drug plus 177Lu-lilotomab satetraxetan (U-2932 [3]; 1000 nM, time (day): 6) | growth inhibition by drug plus 177Lu-lilotomab satetraxetan (RIVA [4]; 10 nM, time (day): 3) | growth inhibition by drug plus 177Lu-lilotomab satetraxetan (RIVA [4]; 10 nM, time (day): 4) | growth inhibition by drug plus 177Lu-lilotomab satetraxetan (RIVA [4]; 10 nM, time (day): 5) | growth inhibition by drug plus 177Lu-lilotomab satetraxetan (RIVA [4]; 10 nM, time (day): 6) | growth inhibition by drug plus 177Lu-lilotomab satetraxetan (RIVA [4]; 100 nM, time (day): 3) | growth inhibition by drug plus 177Lu-lilotomab satetraxetan (RIVA [4]; 100 nM, time (day): 4) | growth inhibition by drug plus 177Lu-lilotomab satetraxetan (RIVA [4]; 100 nM, time (day): 5) | growth inhibition by drug plus 177Lu-lilotomab satetraxetan (RIVA [4]; 100 nM, time (day): 6) |
| --- | --- | --- | --- | --- | --- | --- | --- | --- | --- | --- | --- | --- | --- | --- | --- | --- | --- | --- | --- | --- | --- | --- | --- | --- | --- | --- | --- | --- | --- | --- | --- | --- |
| COc1ccc(CCN2CCN(CCCc3ccccc3)CC2)cc1OC | 0.0269 | -0.00972 | -0.0184 | -0.287 | -0.032 | -0.091 | -0.153 | -0.298 | -0.0905 | -0.186 | -0.542 | -0.55 | -0.612 | -0.501 | -0.797 | -0.809 | -0.0743 | -0.0209 | 0.0479 | 0.0237 | 0.0208 | 0.0062 | 0.0376 | 0.127 | 0.23 | 0.322 | 0.343 | 0.385 | 0.0167 | 0.137 | 0.119 | 0.162 |
| C#Cc1cccc(Nc2ncnc3cc(OCCOC)c(OCCOC)cc23)c1 [Erlotinib HCl] | 0.33 | 0.251 | 0.131 | 0.0458 | 0.731 | 0.715 | 0.655 | 0.621 | 0.349 | 0.233 | 0.131 | -0.221 | 0.656 | 0.642 | 0.6 | 0.46 | 0.195 | 0.2 | 0.208 | 0.267 | 0.712 | 0.704 | 0.691 | 0.685 | 0.595 | 0.534 | 0.536 | 0.524 | 0.791 | 0.81 | 0.788 | 0.724 |
| CO[C@H]1C[C@@H]2CC[C@@H](C)[C@@](O)(O2)C(=O)C(=O)N2CCCC[C@H]2C(=O)O[C@H]([C@H](C)C[C@@H]2CC[C@@H](OC(=O)C(C)(CO)CO)[C@H](OC)C2)CC(=O)[C@H](C)/C=C(\C)[C@@H](O)[C@@H](OC)C(=O)[C@H](C)C[C@H](C)/C=C/C=C/C=C/1C [Temsirolimus (Torisel)] | 0.777 | 0.721 | 0.634 | 0.594 | 0.733 | 0.73 | 0.677 | 0.63 | 0.78 | 0.785 | 0.769 | 0.7 | 0.803 | 0.83 | 0.833 | 0.812 | 0.68 | 0.614 | 0.579 | 0.568 | 0.648 | 0.681 | 0.651 | 0.651 | 0.842 | 0.865 | 0.86 | 0.839 | 0.846 | 0.883 | 0.885 | 0.887 |
| CCCCCCCc1ccc(CCc2cccc(O)c2C(=O)O)cc1 | -0.00199 | -0.0102 | -0.0455 | -0.106 | 0.0439 | 0.0243 | -0.0103 | 0.0409 | -0.000498 | -0.0468 | -0.0726 | -0.153 | -0.176 | -0.164 | -0.186 | -0.241 | -0.0136 | 0.0406 | 0.0811 | 0.11 | 0.0189 | 0.0723 | 0.084 | 0.179 | 0.588 | 0.59 | 0.619 | 0.624 | 0.545 | 0.607 | 0.62 | 0.624 |
